Assay results published in PubChem BioAssay (NCATS).
Records with an inconclusive call do not appear. Activity calls are given as the source filed them. Unless noted, calls come from the whole dose curve; as a rule, active = well fitted curve in the direction sought with a large enough effect; inconclusive = small, poorly fitted or top-dose-only effect, or another doubt; inactive = no such curve, though single readings can be large; an effect the other way counts as inactive or inconclusive.

What was measured:
[1] = Cellular Toxicity (caspase-3) MRC-5 (AID 659); details: MRC-5 cells, luminescence, normalized: DMSO 0%, 10 µM staurosporine 100%; series mostly up to 91.7 µM
Summary of the method: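 Luminescence from caspase-cleaved aminoluciferin substrate (Caspase-Glo 3/7, 1 hr RT) reports caspase 3/7 activity in MRC-5 lung fibroblasts after 16 hr compound exposure. Normalized to DMSO basal and 10 uM staurosporine as 100%; AC50 from Hill fits.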

[2] = Cellular Toxicity (caspase-3) Mesangial (AID 660); details: mesangial cells, normalized: DMSO 0%, 100 µM tamoxifen 100%; series mostly up to 91.7 µM;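 note: combined caspase 3 and 7 activity read by Caspase-Glo luminescence; cells exposed to compound for 16 h before the caspase read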
Summary of the method: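 Concentration-response qHTS: compound-induced rise in caspase 3/7 luminescence in human mesangial cells after 16 h, normalized to DMSO and 100 uM tamoxifen controls.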

[3] = Cellular Toxicity (caspase-3) H-4-II-E (AID 663); details: H-4-II-E rat hepatoma, scaled: DMSO 0%, 100 µM tamoxifen 100%; series mostly up to 92.2 µM;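 note: cells exposed to compound for 16 hr before readout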
Summary of the method: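 Luminescence from caspase-cleaved aminoluciferin substrate, read 20 min after reagent addition, reports caspase 3/7 activation in rat H-4-II-E cells after 16 hr compound exposure. Normalized to DMSO (basal) and 100 uM tamoxifen (100%); AC50 from Hill fits.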

[4] = Cellular Toxicity (caspase-3) Hek293 (AID 664); details: HEK293 caspase-3 activation, DMSO = 0%, 100 µM tamoxifen = 100%; series mostly up to 92.2 µM;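 note: cells exposed to compound for 16 h at 37 °C before readout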
Summary of the method: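 Activation of caspase-3/7 is measured as increased luminescence from cleaved peptide-aminoluciferin substrate in HEK293 cells treated 16 hours at 37 °C. AC50 values come from Hill-equation fits of concentration-response data.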

[5] = Cellular Toxicity (caspase-3) N2a (AID 665); details: N2a cells, luminescence, normalized: DMSO 0%, 10 µM staurosporine 100%; at 92.2 µM (top of the series);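 note: compound exposure lasted 16 h at 37 °C before readout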
Summary of the method: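 Plated mouse neuroblastoma N2a cells received titrated compounds for 16 h in complete medium. Caspase activity was then detected with a peptide-aminoluciferin luminescent reagent.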

[6] = Cellular Toxicity (caspase-3) NIH 3T3 (AID 666); details: NIH 3T3 caspase-3 activation, apoptosis/toxicity, 0% DMSO, 100% is 100 µM tamoxifen; series mostly up to 92.2 µM;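 note: 0% = DMSO basal and 100% = 100 µM tamoxifen stimulation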
Summary of the method: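 Concentration-response qHTS in NIH 3T3 mouse fibroblasts scores caspase-3/7 activation as rising luminescence after 16 hr compound exposure. Signals are scaled between DMSO-only and 100 uM tamoxifen.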

[7] = Cell Viability - LYMP2-001 (AID 921); details: LYMP2-001 lymphoblastoid cell viability; series mostly up to 92.2 µM;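 note: 0% = DMSO only and full inhibition = tetraoctylammonium bromide control wells; nearly all actives have a fitted effect of over 70% in size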
Summary of the method: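 Cellular ATP loss read by luciferase luminescence after 24 h compound exposure at 37 C in complete medium. LYMP2-001 lymphoblastoid cells, 2500/well; qHTS concentration-response data fitted with Hill equation for AC50.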

[8] = MultiTox-Fluor Cytotoxicity Assay - LYMP1-001 - Dead Cells (AID 946); details: LYMP1-001 lymphoblastoid cells, dead-cell protease fluorescence; series mostly up to 92.2 µM
Summary of the method: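 Cytotoxicity as increased dead-cell protease fluorescence (bis-AAF-R110, 485/520 nm), read 60 min after MultiTox-Fluor reagent. Human lymphoblastoid line exposed 16 h; Hill-fitted AC50, with DMSO as 0% and 15 uM tetraoctylammonium bromide as 100%.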

[9] = MultiTox-Fluor Cytotoxicity Assay - LYMP1-001 - Live Cells (AID 947); details: LYMP1-001 lymphoblastoid cells, live-cell protease fluorescence viability; series mostly up to 92.2 µM;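 note: 0% = DMSO only and full inhibition = tetraoctylammonium bromide control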
[10] = Cell Viability - LYMP1-002 - Assay at 16 hr (AID 948); details: LYMP1-002 lymphoblastoid cell viability; series mostly up to 92.2 µM;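 note: 0% = DMSO alone and full effect = 92 µM tetraoctylammonium bromide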
Summary of the method: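 ATP luminescence (CellTiter-Glo) was measured after 16 hr compound exposure at 37 C of 2500 lymphoblastoid LYMP1-002 cells per well. Concentration-response curves were fitted with the Hill equation to give AC50.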

[11] = MultiTox-Fluor Cytotoxicity Assay - LYMP1-002 - Live Cells (AID 955); details: LYMP1-002 lymphoblastoid live-cell protease fluorescence viability; series mostly up to 46.1 µM; note: % is set by controls: 0 for no effect and ±100 for the full control effect
Summary of the method: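 Cytotoxicity in the human lymphoblastoid line LYMP1-002 is measured as loss of live-cell protease activity after 16 h treatment in complete culture medium. AC50 is derived from Hill-equation fits of qHTS concentration-response data.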

[12] = MultiTox-Fluor Cytotoxicity Assay - LYMP1-002 - Dead Cells (AID 960); details: LYMP1-002 lymphoblastoid cells, dead-cell protease fluorescence; series mostly up to 46.1 µM; note: nearly all actives have a fitted effect of over 60% in size
Summary of the method: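 Acute cytotoxicity in a human lymphoblastoid line is scored as rising dead-cell protease signal after 16 hr exposure at 37 C, measured fluorometrically (485/520).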

[13] = MultiTox-Fluor Cytotoxicity Assay - LYMP1-003 - Dead Cells (AID 961); details: LYMP1-003 lymphoblastoid cells, dead-cell protease fluorescence; series mostly up to 92.2 µM; note: nearly all actives have a fitted effect of over 70% in size
Summary of the method: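 Dead-cell protease release, detected as bis-AAF-R110 fluorescence at 485/520 nm, was measured in LYMP1-003 cells after 16 h compound treatment at 37 C. AC50 values came from Hill-modeled qHTS curves normalized to DMSO (0%) and 15 uM tetraoctylammonium bromide (100%).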

[14] = MultiTox-Fluor Cytotoxicity Assay - LYMP1-003 - Live Cells (AID 962); details: LYMP1-003 lymphoblastoid cells, MultiTox-Fluor live-cell protease fluorescence; series mostly up to 92.2 µM;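 note: 0% = DMSO only and full loss = 92 µM tetraoctylammonium bromide; cytotoxic hits lower the live-cell protease signal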
Summary of the method: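 Cells plated at 2500 per well and incubated 5 hr; compounds added and incubated 16 hr at 37 C; MultiTox-Fluor reagent added for 60 min at room temperature; fluorescence of liberated AFC measured at 405/510 nm.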

[15] = Cell Viability - LYMP1-003 - Assay at 24 hr (AID 963); details: LYMP1-003 lymphoblastoid cell viability; series mostly up to 92.2 µM;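 note: plate controls were DMSO only for no effect and tetraoctylammonium bromide positive control for full effect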
Summary of the method: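 Acute toxicity in LYMP1-003 lymphoblastoid cells: 24 hr compound treatment at 37 C, ATP measured with CellTiter-Glo after 30 min at room temperature. AC50 derived by fitting the Hill equation to qHTS titrations.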

[16] = qHTS assay for small molecule agonists of the antioxidant response element (ARE) signaling pathway measured by Nrf2-dependant transcriptional activity (AID 720636; active = well fitted curve in the direction sought with a large enough effect in the repeat runs; an effect the other way counts as inactive or inconclusive;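 note: HepG2 cells with an ARE-driven luciferase reporter; % of control where 0% means no effect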); details: ARE-luc HepG2, Nrf2 luciferase reporter, 16 h; series mostly up to 92.4 µM
Summary of the method: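 HepG2 ARE-luc reporter line, 1% dialyzed FBS; 6 hr attachment at 37 C, compound pinned in, 16 hr at 37 C/5% CO2; ONE-Glo, 30 min RT, luminescence read.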

[17] = qHTS assay for small molecule agonists of the antioxidant response element (ARE) signaling pathway measured by Nrf2-dependant transcriptional activity - cell viability counter screen (AID 720653; active = well fitted curve in the direction sought with a large enough effect in the repeat runs; an effect the other way counts as inactive or inconclusive; note: % is set by controls: 0 for no effect and ±100 for the full control effect); details: ARE-bla HepG2 viability, CellTiter-Glo ATP luminescence, 16 h; stronger effect = lower value
Summary of the method: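 ARE-bla HepG2 cells (2,000/well) rested 5 hrs at 37C/5% CO2, then exposed to compounds in DMSO for 16 hrs. Viability was read in the same wells as intracellular ATP by luminescence, 30 min at room temperature after reagent addition.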

[18] = qHTS assay for cell viability of HEK293 cells (AID 743288); details: ATP luminescence (CellTiter-Glo), 18 h; max response: stronger effect = lower value; note: % is set by controls: 0 for no effect and ±100 for the full control effect; nearly all actives have a fitted effect of over 50% in size
Summary of the method: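 Total intracellular ATP, measured with a luciferase-coupled reagent, indicates the number of viable HEK293 cells. Exposure to test chemicals lasts 18 h at 37 C in 1,536-well format at 2,000 cells/well.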

[19] = qHTS assay for cell viability of the p53RE-bla HCT-116 cell line (AID 743292); details: p53RE-bla HCT-116 viability, ATP luminescence, 16 h; series mostly up to 95 µM; note: % is set by controls: 0 for no effect and ±100 for the full control effect; nearly all actives have a fitted effect of over 55% in size
Summary of the method: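 Luminescent ATP quantitation (CellTiter-Glo) served as the viability read-out; reagent was added after 16 h compound exposure at 37 C and read after 30 min at room temperature. Cells: p53RE-bla HCT-116, 4,000 per well.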

[20] = qHTS assay for small molecule activators of the human pregnane X receptor (PXR) signaling pathway (AID 720659; call rule not given here; note: 0% is about no effect); details: DPX-2 HepG2 CYP3A4-luciferase, 24 h; series mostly up to 92.3 µM

C=CCc1ccc2c(c1)OCO2
inactive: outcome [1] | outcome [2] | outcome [3] | outcome [4] | caspase-3 activation [5] -4.3% | outcome [6] | Potency [7] | Potency [8] | Potency [9] | Potency [10] | outcome [11] | Potency [12] | Potency [13] | Potency [14] | Potency [15] | outcome [16] | max response [17] -4.7% | max response [18] -8.48% | Potency [19] | outcome [20]
